# Measured values from PubChem BioAssay AID779 (Sanford-Burnham Center for Chemical Genomics, 2007).
# Calls of active or inactive are those of the source. No rule for the calls is given here.
# Test: placental alkaline phosphatase inhibitors, dose response, counter-screen, biochemical, colorimetric (AID 779)
# Details: PLAP counter-screen, colorimetric OD read-out
row,SMILES,IC50
1,COc1ccc(S(=O)(=O)Nc2cc(Sc3ncn[nH]3)c(O)c3ccccc23)cc1,> 50 µM (inactive)
2,CCN(CCNC(=O)C1CCCN(S(=O)(=O)CC)C1)c1ccccc1 (stereo unspecified),> 50 µM (inactive)
3,CCN(CC)CCCN(Cc1cc2cc3c(cc2[nH]c1=O)OCCO3)C(=O)Nc1ccccc1,> 50 µM (inactive)
4,CCCOc1ccc(-c2nn(-c3ccccc3)cc2/C=C2\SC(=S)N(C3CCS(=O)(=O)C3)C2=O)cc1 (stereo unspecified),> 50 µM (inactive)
5,COc1ccc2sc3ccccc3c(=O)c2c1OC,> 50 µM (inactive)
6,CC(C)CC(C(=O)Nc1oc(-c2ccco2)c(-c2ccco2)c1C#N)N1C(=O)c2ccccc2C1=O (stereo unspecified),> 50 µM (inactive)
7,CCC(C)COC(=O)C(C#N)c1nc2ccccc2nc1N1CCCCC1 (stereo unspecified),> 50 µM (inactive)
8,CCOC(=O)C(C(=O)OCC)c1cc(Br)c2noc3c2c1C(=O)c1ccccc1-3,> 50 µM (inactive)
9,Oc1ccc(-c2cn3c(n2)SCC3)cc1O,> 50 µM (inactive)
10,Cc1c(NC(=O)CCN2C(=O)c3ccccc3C2=O)c(=O)n(-c2ccccc2)n1C,> 50 µM (inactive)
11,COc1cc(/C=C2\SC(=S)N(Nc3ccccc3)C2=O)cc(OC)c1OC,> 50 µM (inactive)
12,CCNc1ccc(Br)cc(C(=O)/C=C/c2ccc3c(c2)OCO3)c1=O,> 50 µM (inactive)
13,CC1CCCN(c2nc3ccccc3nc2C(C#N)C(=O)OC2CCCCC2)C1 (stereo unspecified),> 50 µM (inactive)
14,CC(C(=O)O)N1C(=O)/C(=C/C=C/c2ccco2)SC1=S (stereo unspecified),> 50 µM (inactive)
15,Cc1nc(C)c(C(=O)Nc2nc3c(C)cccc3s2)o1,> 50 µM (inactive)
16,CCOC(=O)C1=C(C)N=c2s/c(=C/c3ccco3)c(=O)n2C1c1cccc(OC)c1 (stereo unspecified),> 50 µM (inactive)
